Screening data deposited in PubChem BioAssay by National Center for Advancing Translational Sciences (NCATS).
G9a inh – qHTS Assay for Inhibitors of Histone Lysine Methyltransferase G9a; Histone-lysine N-methyltransferase EHMT2 (Homo sapiens), Q96KQ7; G9a H3K9 monomethylation, AlphaScreen, 2 h; Potency, µM (doses to about 102 µM), for inactives: at the top dose activity, negative = inhibition, actives largely listed as inhibitors; 350,000 compounds, 8.8% hits; AID 504332, 2011; also: potency is read from the fitted curve at half-maximal effect; % is scaled to controls: 0 for no effect and ±100 for the full control effect; nearly all actives have a fitted effect of over 75% in size
Target sequence (Q96KQ7 913-1193 limits assumed): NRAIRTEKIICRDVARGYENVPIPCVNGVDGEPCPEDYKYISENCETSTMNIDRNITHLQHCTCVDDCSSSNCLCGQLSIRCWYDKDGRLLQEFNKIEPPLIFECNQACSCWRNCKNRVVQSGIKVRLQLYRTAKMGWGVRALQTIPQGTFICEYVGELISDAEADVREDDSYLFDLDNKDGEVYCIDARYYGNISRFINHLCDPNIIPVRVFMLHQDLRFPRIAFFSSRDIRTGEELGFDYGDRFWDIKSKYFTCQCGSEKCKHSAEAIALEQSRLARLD
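Step 1: enzyme (final 20 nM) with compound, 15 min RT. Step 2: substrate peptide 500 nM and SAM 20 uM, 2 h RT. Step 3: anti-H3K9me1 antibody and AlphaScreen beads, 10 min, then plate read.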
CtBP-E1A inh – qHTS Assay for Inhibitors of the CtBP/E1A Interaction; AID 651724, 2012; activity change, % (no concentration beside the values); CtBP / adenovirus E1A interaction (AlphaScreen); AlphaScreen GST-E1A/His-CtBP binding, 1536-well; stronger effect = lower value; 340,000 compounds, 0.49% hits; in the data active = activity change below about -65%; inconclusive = mostly about -30% to -63%; also: % is scaled to controls: 0 for no effect and ±100 for the full control effect
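Steps: dispense buffer (Tris pH 8.0, NaCl 300 mM, TCEP 1 mM, BSA, Tween 20); add 5X protein mix (GST-E1A, His-CtBP, 125 nM each); pin 23 nL compound; 2 h at 37 °C, dark; add 5X beads (50 ug/mL); 1 h; read.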
BAZ2B inh – qHTS Assay for Inhibitors of BAZ2B. AID 504333, 2011. 360,000 compounds, 4.4% hits. Potency, µM (top dose mostly 114 µM), for inactives: at the top dose activity change, negative = inhibition, actives largely listed as inhibitors. AlphaScreen BAZ2B-H3K14Ac peptide displacement; also: potency is read from the fitted curve at half-maximal effect; % is scaled to controls: 0 for no effect and ±100 for the full control effect; nearly all actives have a fitted effect of over 60% in size
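AlphaScreen displacement of biotin-H3(5-23)K14Ac peptide (50 nM final) from BAZ2B (50 nM final) in PBS pH 7.4, 0.01% Tween-20; complex preformed 30 min RT, then compounds (top 110 uM) 30 min RT, beads 20 min dark.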
JMJD2A Tudor – qHTS Assay for Inhibitors of JMJD2A-Tudor Domain; Potency, µM (top dose mostly 114 µM), for the others: at the highest dose activity change, negative = inhibition, hits mostly inhibitors; Lysine-specific demethylase 4A (Homo sapiens), O75164; 390,000 compounds, 4.4% hits; AID 504339, 2011; AlphaScreen JMJD2A-Tudor / H3K4me3 peptide binding; also: potency is read from the fitted curve at half-maximal effect; % is scaled to controls: 0 for no effect and ±100 for the full control effect; nearly all actives have a fitted effect of over 50% in size
HP1b binding inh – HTS for Inhibitors of HP1-beta Chromodomain Interactions with Methylated Histone Tails. Chromobox protein homolog 1 (Homo sapiens), P83916. AlphaScreen HP1-beta / biotin-H3K9me3 peptide binding. Potency, µM (top dose mostly 114 µM), for inactives: at the top dose activity change, negative = inhibition, actives largely listed as inhibitors. 390,000 compounds, 0.56% hits. AID 540317, 2011; also: potency is read from the fitted curve at half-maximal effect; nearly all actives have a fitted effect of over 70% in size
Target sequence (P83916 whole entry, looked up): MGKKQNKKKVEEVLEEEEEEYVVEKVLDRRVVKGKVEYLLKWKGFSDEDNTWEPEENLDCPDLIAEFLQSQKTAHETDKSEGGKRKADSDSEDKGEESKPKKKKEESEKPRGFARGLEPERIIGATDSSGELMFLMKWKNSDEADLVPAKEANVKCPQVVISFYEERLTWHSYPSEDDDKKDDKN
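HP1-beta protein (50 nM final) preincubated 30 min at room temperature with biotinylated H3(1-18)K9me3 peptide (50 nM) in PBS pH 7.4, 0.01% Tween-20, then compound added for 30 min. AlphaScreen streptavidin donor/nickel chelate acceptor beads (10 ug/mL final), 30 min dark, luminescence read.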
Six1-Eya2 blk – qHTS Assay for Inhibitors of the Six1/Eya2 Interaction; activity change, % (concentration not given with the values); Homeobox protein SIX1 (Homo sapiens) + Protein phosphatase EYA2 (Homo sapiens), …; AlphaScreen GST-Six1/His-Eya2 binding, biochemical; stronger effect = lower value; AID 651725, 2012; 360,000 compounds, 0.56% hits; in the data active = activity change below about -65%; inconclusive = mostly about -30% to -63%; also: % is scaled to controls: 0 for no effect and ±100 for the full control effect
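Six1/Eya2 binding was read as AlphaScreen signal after compounds were pinned into GST-Six1 plus His-tagged Eya2 (5X stock 250/500 nM) in pH 8.0 Tris/NaCl/TCEP buffer, beads added, then incubated 1 h, 37 C, dark.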
An asterisk follows results filed as active; [ ] = dose if it differs, or a comment. Only some compounds are listed: those with a hit (about 10% of all), similar ones and a draw of the others. Unless noted, calls follow the shape of the dose curve; as a rule, active = well fitted inhibition curve with a large enough effect; inconclusive = small, poorly fitted or top-dose-only effect; inactive = no such curve, though single readings can be large or run the other way.

Screening COc1ccc(/C=N/NC(=O)c2ccccc2OCc2ccccc2)c(OC)c1 returned G9a inh 4%, CtBP-E1A inh -8, BAZ2B inh -7%, JMJD2A Tudor -15%, HP1b binding inh 15% and Six1-Eya2 blk -11.
`Nc1nnc(SCC(=O)Nc2ccccc2C(F)(F)F)s1` gave G9a inh 30%[59 µM], BAZ2B inh 25%, JMJD2A Tudor -25% and HP1b binding inh 73%.
Screening Nc1n[nH]c2cc(=O)n(-c3ccc(Cl)cc3)nc12 returned G9a inh 45µM*, BAZ2B inh -10%, JMJD2A Tudor -9%, HP1b binding inh 44% and Six1-Eya2 blk inconclusive.
Screening Cc1ccsc1CN1CCN(c2ccccn2)CC1 returned G9a inh inconclusive, CtBP-E1A inh 3, BAZ2B inh 50µM*, JMJD2A Tudor 1.8µM*, HP1b binding inh -53% and Six1-Eya2 blk 1.
`CC(=O)N1CCC(C(=O)Nc2nnc(C(C)C)s2)CC1` gave JMJD2A Tudor -9% and HP1b binding inh 8%.
Screening CCOc1cc(C2c3c(oc4ccc(F)cc4c3=O)C(=O)N2Cc2ccco2)ccc1O (stereo unspecified) returned G9a inh -27%[59 µM], BAZ2B inh -5%, JMJD2A Tudor -10% and HP1b binding inh 26%.
For COc1ccc(C2=NC3(CCCCCC3)N(CC(=O)Nc3ccc(C)c(C)c3)C2=O)cc1 the results were G9a inh 3%[59 µM], BAZ2B inh -22%, JMJD2A Tudor -9% and HP1b binding inh 38%.
`COc1ccc(C(=O)Nc2nc3n(n2)C(c2ccccc2)C=C(c2ccccc2)N3)cc1` (stereo unspecified) gave G9a inh 25µM*, BAZ2B inh 22µM*, JMJD2A Tudor 79µM* and HP1b binding inh 39%.
Screening COc1ccc(C2C(=O)N(C3CCCCCC3)CC(=O)N2CCC2=CCCCC2)cc1 (stereo unspecified) returned G9a inh -29%[59 µM], BAZ2B inh -2%, JMJD2A Tudor -13% and HP1b binding inh 25%.
For C=CCc1cccc(/C=N/NC(=O)CCCNc2ccc(C)cc2)c1O the results were G9a inh -12%[59 µM], CtBP-E1A inh inconclusive, BAZ2B inh 32µM*, JMJD2A Tudor inconclusive, HP1b binding inh inconclusive and Six1-Eya2 blk inconclusive.
CCSc1nc2cc(S(=O)(=O)N3CCOCC3)ccc2o1 was read as CtBP-E1A inh 5, JMJD2A Tudor 28µM*, HP1b binding inh inconclusive and Six1-Eya2 blk 1.
Screening COC(CNC(=O)C1CCN(S(=O)(=O)c2ccc3nc4c(c(C(=O)O)c3c2)CC(C)CC4)CC1)OC (stereo unspecified) returned G9a inh 32µM*, CtBP-E1A inh -18, BAZ2B inh inconclusive, JMJD2A Tudor -26%, HP1b binding inh 10% and Six1-Eya2 blk -22.
For O=C(O)c1ccc(N/N=C/c2ccc(-c3ccccc3Cl)o2)cc1 the results were G9a inh 56µM*, CtBP-E1A inh 4, BAZ2B inh -31%, JMJD2A Tudor -11%, HP1b binding inh 1% and Six1-Eya2 blk 8.
For CCOC(=O)c1c(NC(=O)COC(=O)c2cc(OC)c(OC)cc2[N+](=O)[O-])sc(C)c1C the results were G9a inh 1%[59 µM], CtBP-E1A inh 2, BAZ2B inh -21%, JMJD2A Tudor -29%, HP1b binding inh -4% and Six1-Eya2 blk 3.
`Cc1ccc(-c2nnc3ccc(SC(C)C(=O)O)nn23)cc1` (stereo unspecified) gave G9a inh 3.5µM*, CtBP-E1A inh 2, BAZ2B inh -30%, JMJD2A Tudor 40µM*, HP1b binding inh inconclusive and Six1-Eya2 blk -4.
Cc1ccc(-n2c(SCC(N)=O)nnc2-c2cccnc2)c(C)c1 was read as G9a inh -10%[59 µM], CtBP-E1A inh 1, BAZ2B inh 11%, JMJD2A Tudor -9%, HP1b binding inh 34% and Six1-Eya2 blk -1.
CCC1CCCCN1CC(O)COCc1cccc(OC)c1 (stereo unspecified) was read as G9a inh 13%, CtBP-E1A inh 1, BAZ2B inh -16%, JMJD2A Tudor -8%, HP1b binding inh -8% and Six1-Eya2 blk 47.
For CCOC(=O)C1=CCN(S(=O)(=O)c2ccccc2Br)C1c1ccc(F)cc1 (stereo unspecified) the results were CtBP-E1A inh 6 and Six1-Eya2 blk 4.
Screening COc1ccc(Nc2oc(COc3ccccc3F)nc2C#N)cc1 returned G9a inh 35µM*, CtBP-E1A inh -1, BAZ2B inh inconclusive, JMJD2A Tudor inconclusive, HP1b binding inh -5% and Six1-Eya2 blk -9.
Screening O=C(NCC1CCCO1)c1nc2c(nnn2Cc2ccc(F)cc2)c(=O)[nH]1 (stereo unspecified) returned G9a inh 50µM*, CtBP-E1A inh -4, BAZ2B inh -17%, JMJD2A Tudor inconclusive, HP1b binding inh 27% and Six1-Eya2 blk 1.
Screening CCOc1ccccc1NC1=C(OC)C(=O)C(Nc2ccccc2OCC)=C(OC)C1=O returned CtBP-E1A inh -3, JMJD2A Tudor 7.1µM*, HP1b binding inh 8.9µM* and Six1-Eya2 blk -29.
Screening O=[N+]([O-])c1cccc(-c2cc3ccccc3[nH]2)c1 returned G9a inh 2%, CtBP-E1A inh -1, BAZ2B inh -24%, JMJD2A Tudor -29%, HP1b binding inh 21% and Six1-Eya2 blk -3.
`COc1ccccc1NC(=O)N(C1CCCC1)C1CCN(C(C)=O)CC1` gave G9a inh 40µM*, CtBP-E1A inh 5, BAZ2B inh 9%, JMJD2A Tudor -5%, HP1b binding inh 24% and Six1-Eya2 blk -4.
For CCS(=O)(=O)c1c(Nc2ccc(F)c(Cl)c2)sc(C(=O)c2ccccc2)c1N the results were G9a inh -42%[59 µM], BAZ2B inh inconclusive, JMJD2A Tudor inconclusive and HP1b binding inh -7%.
`CCSc1ncc(Cl)c(C(=O)Nc2nnc(CC)s2)n1` gave G9a inh inconclusive, BAZ2B inh -9%, JMJD2A Tudor -20% and HP1b binding inh 42%.
For CCn1c(NC(C)=O)nc2ccccc21 the results were G9a inh 10µM*, CtBP-E1A inh 4, BAZ2B inh -20%, JMJD2A Tudor 40µM*, HP1b binding inh 9% and Six1-Eya2 blk 0.
